From the supplement of paper PMC11417369
± gives the standard deviation of the averaged measurements. The full ranking holds about 25,000 sequences; the median of “ln(normalized median fluorescence intensity)” is about 8.9, and the highest 2% start at about 10. The list comes from a sample in which the highest values are over-represented; it also holds similar and randomly drawn sequences.

Test system: PfAP2-LT AP2 domain (GST-tagged)
Assay: gcPBM binding intensity (ln(normalized median fluorescence intensity)); higher = stronger DNA binding
Method in brief: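 After 1 h on an Agilent 4 × 180k array of primer-extended double-stranded 36-bp intergenic genomic probes and negative controls, bound GST-tagged P. falciparum DNA-binding domains were detected with Alexa488 anti-GST antibody and scanned at 488 nm. The domains had been expressed in E. coli, and binding took place in 1× PBS with 1% milk, 0.2 mg/ml BSA, 0.5% salmon testes DNA and 0.03% Triton X-100. Binding intensity is the highest Masliner-normalised natural-log median intensity across replicate spots of either probe orientation.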

Sequence | gcPBM binding intensity (ln)
ATATTTTCCCTTTATAGGAGCACAAAAATTAAATGT [CACACA_negctrl_site1114] | 8.46 ± 0.35
TTGGCATACAGACACACACACACACCCCCACATATA [CACACA_site590] | 10.09 ± 0.085
AAAACACCCAAACACACACACACATATATATATATA [CACACA_site9119] | 10.2 ± 0.35
TTTTTTTAAAAAAAGGGTACATATATATATTTTTCT [XGTACX_site1066] | 8.43 ± 0.49
CATACAGATATATATACACACATACAGATAAATACA [CACACA_site4592] | 9.3 ± 0.28
AAAACACAAAAAAAATGTACACATATATATATATAT [XGTACX_site8509] | 9.84 ± 0.12
AAAAAAAAAAAACACACACACACACCGACAAAATAT [CACACA_site8411] | 10.4 ± 0.25
AAATAACACATATATACACACATATAACTATAATAT [CACACA_site7298] | 9.29 ± 0.4
AACGCACGAGGACACACACACATATTTATATTTATA [CACACA_site6608] | 9.82 ± 0.41
AAACATAAGGGACACACACACATATATATATATATA [CACACA_site5920] | 10.2 ± 0.27
TATTCCCCCCAACACACACACACACCGACATACCAC [CACACA_site8723] | 10.8 ± 0.26
TGTGTATAAATATACACACACATATAAATATTTTAA [CACACA_site7005] | 9.09 ± 0.35
CGCATACACAGACACACACACACATATAAATATGTA [CACACA_site6444] | 9.98 ± 0.47
GTAGACTGAAACCACACACACATATATATATATATT [CACACA_site605] | 9.8 ± 0.13
AATTTTTTATATGTCACACATTTATTATTATTATTA [CACACA_site4198] | 8.83 ± 0.48
ATACGAAGTACGTACACACACTTATATGTTACTAAA [CACACA_site7812] | 9.26 ± 0.33
AAAAAAAACAGACACACACACATACACATACATACA [CACACA_site2857] | 10.2 ± 0.19
ATATAAATAATATAAATACACACTAAAAAAAATATA [CACACA_site542] | 8.88 ± 0.44
AATTGTGCATTATATTGTACACGTGTTGTATATATT [XGTACX_site975] | 9.18 ± 0.33
AAAAAAAAAAGACACACACACACAAATACATACACA [CACACA_site6472] | 10.2 ± 0.042
TATACATATACATATACACACACACCCATAAATAAA [CACACA_site8372] | 9.8 ± 0.22
TTAACAAATAGACACACACACACACGCAAAAAAAAA [CACACA_site6387] | 10.3 ± 0.33
TATATATTATGACCACCACACACCTATACGCATAAC [CACACA_site2447] | 9.44 ± 0.085
AAAAAAAAAAGAAACACACACATATATATATAGAAT [CACACA_site1777] | 9.44 ± 0.39
TTTTCTATATAACAACGTACATTTATTATATTATAA [XGTACX_site6148] | 8.49 ± 0.45

Sequence | gcPBM binding intensity (ln)
AAAAAAAAAAAAAACACACACACAAATACAAATACA [CACACA_site414] | 9.9 ± 0.36
AATATTCTATATGATACATGCATGATGGAATAAAAA [TGCATGCA_site980] | 8.93 ± 0.3
ATAATATATATGAAATGTACATAAATTTAATGCGAC [XGTACX_site5394] | 9.18 ± 0.45
TATATATTCATATGTTGTACATAAATACAAATAAGA [XGTACX_site5602] | 8.69 ± 0.44
TACATACATAAACACACACACACATATATATATATA [CACACA_site8953] | 10.2 ± 0.23
AAGGATCACCCACAAACACACATATATATATATATA [CACACA_site559] | 10.2 ± 0.28
ACATAATTAACAAATACACACACACCCACCCACAAA [CACACA_site8069] | 10.3 ± 0.13
TATACAGACAGACACACACACATATATATATATATA [CACACA_site1734] | 10.3 ± 0.13
AACTCACGAGGACACACACACATATATATATATATA [CACACA_site4711] | 10.38 ± 0.035
AATGTATATAATATTAATATGTAAATATATAATCAA [CACACA_negctrl_site1683] | 8.72 ± 0.39
CACAGACACGGACACACACACATATATAATATATAT [CACACA_site4495] | 9.87 ± 0.42
ATCATAATTTATTATACACACAATACGTGACCTATT [CACACA_site6977] | 9.24 ± 0.47
TAATTATGCAGACACACACACACACGCAACTAAAAA [CACACA_site7253] | 10 ± 0.3
CATATAAAAATGTGCACACACACACCGATATATATT [CACACA_site4940] | 9.95 ± 0.17
CCCACTAAAAAACACACACACACACCCATATATATA [CACACA_site6140] | 10.31 ± 0.078
TAATTTTTTAGACACACACACATATAAATATAAATA [CACACA_site6195] | 9.37 ± 0.34
GGTATACACAAGTATACACACATATAAATATAAATA [CACACA_site7511] | 9.16 ± 0.49
CACACCCACCAACACACACACAAAAAAAAAAAGAAA [CACACA_site500] | 9.56 ± 0.47
TTTAAATACAGACATACACACATACACGCACATATA [CACACA_site6400] | 9.49 ± 0.37
ATGTTGTACAGACACACACACAAAAAAAAAATAAAA [CACACA_site7184] | 9.46 ± 0.56
TTAATACCCAGACACACACACACAAAATAAAATACA [CACACA_site7968] | 10.1 ± 0.48
AATTAGCTCAAAGGTTGTACAAATATATTTTAATGG [XGTACX_site2352] | 8.66 ± 0.48
TTTGAACATTTTGCAAGTACAAAAAAATAATATATC [XGTACX_site8079] | 8.65 ± 0.42
ATTAAACATACATATACACACACACCCACCCACCCA [CACACA_site8057] | 10.22 ± 0.071
TAATAAAATATGTACACACATACACCCATATATATA [CACACA_site1220] | 9.21 ± 0.35
